HSD17B inhib = blocks hydroxysteroid 17-beta dehydrogenase activity. AID 893. recombinant HSD17B10, NADH fluorescence kinetic. hit rate 7.6% among 75,000. Potency, µM (series often up to 57.1 µM), for the others: at the top dose activity change, negative = inhibition, actives largely listed as inhibitors;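 further: the protocol describes HADH2 (HSD17B10) and not the HSD17B4 of the title; potency means the concentration at half of the fitted maximal effect; on the % scale 0 is the no-effect control and ±100 the full control effect; nearly all actives have a fitted effect of over 70% in size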
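His-tagged E. coli-expressed HADH2 at 20 nM in 100 mM Tris-HCl pH 9.0 with 0.01 % Tween-20, preincubated 15 min with compound at room temperature. Reaction with 1 mM NAD+ and 90 uM beta-hydroxybutyryl coenzyme A; NADH fluorescence (360/450 nm) read kinetically over 4 min, last minus first point.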
HADH2 inhib = inhibitors of human HADH2 dehydrogenase; AID 886; hit rate 3.4% among 73,000; Potency, µM (highest dose often 57.1 µM), inactives show top-dose activity change, negative = inhibition, most hits filed as inhibitors; recombinant HADH2, NADH fluorescence, beta-hydroxybutyryl-CoA; further: potency means the concentration at half of the fitted maximal effect; on the % scale 0 is the no-effect control and ±100 the full control effect; nearly all actives have a fitted effect of over 60% in size
Target sequence (Q99714 whole entry, looked up, one chain of several): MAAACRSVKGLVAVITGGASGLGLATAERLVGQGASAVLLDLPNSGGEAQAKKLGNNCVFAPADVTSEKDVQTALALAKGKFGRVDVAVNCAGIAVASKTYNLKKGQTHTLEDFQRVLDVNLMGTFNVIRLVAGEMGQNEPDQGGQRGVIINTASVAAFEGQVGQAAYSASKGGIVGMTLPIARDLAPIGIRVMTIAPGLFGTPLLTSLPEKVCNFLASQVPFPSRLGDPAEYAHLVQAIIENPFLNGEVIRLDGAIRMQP
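E. coli-expressed His-tagged HADH2 tested at 20 nM in alkaline Tris buffer (pH 9.0); oxidation of 90 uM beta-hydroxybutyryl-CoA with 1 mM NAD+ tracked fluorimetrically for 4 min.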
AID923 = qHTS Assay for Allosteric/Competitive Inhibitors of Caspase-1: Spectroscopic Profiling in AFC Spectral Region | compound fluorescence, AFC spectral region (405/520 nm) | Potency, µM (titrated, usually from 57.5 µM), for the others: at the top dose fluorescence increase, actives largely listed as activators | hit rate 1.1% among 75,000; further: potency means the concentration at half of the fitted maximal effect; 0% is about no effect
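Baseline compound fluorescence (AFC region, 405 nm ex/520 nm em) taken from the intercept of kinetic reads with 50 nM caspase-1 and 5 uM Ac-WEHD-AFC; normalized to an on-plate AFC standard curve; compounds titrated up to 57 uM.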
4MU fluor = 4-MU region autofluorescence; compound autofluorescence, 340/450 nm, 4-MU equivalents; hits give high values; max dye-equivalent concentration, M; hit rate 11% among 59,000; AID 589; in the data active means max dye-equivalent concentration above about 10 nM; inconclusive means mostly about 1.1 nM to 9.6 nM
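Compounds in 100 mM Tris, pH 8.0, incubated 15 min at room temperature, then fluorescence read at 340 nm excitation/450 nm emission. Signal converted to 4-MU dye-equivalent concentration using an on-plate six-point 4-MU standard curve.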
CRE-bla Fsk = CRE-bla signaling modulation under forskolin stimulation; Potency, µM (highest dose often 38.2 µM), for the others: top-dose activity change, negative = inhibition, actives largely listed as activators; hit rate 2.5% among 71,000; CHO CRE-bla reporter (cAMP response element driving beta-lactamase), forskolin EC10, beta-lactamase ratio; active means well fitted activation curve with a large enough effect in the signal ratio, with a control signal flat, not every such curve was filed as active; inconclusive means small, poorly fitted or top-dose-only effect, or effect the other way, or a change in a side signal; the % refers to the signal ratio; further: potency means the concentration at half of the fitted maximal effect; % of control where 0% means no effect
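Cells were plated overnight at 37 °C, exposed to compound titrations plus EC10 NKH 477 for 3 h, then given CCF4 dye for 2 h at room temperature. Blue/green (460/530 nm) ratio was converted to %Activity and AC50 values calculated.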
A350 autofl = compound fluoresces in the Alexa 350 spectral region; AID 590; hit rate 11% among 59,000; max dye-equivalent concentration, M; Compound autofluorescence, 340/450 nm, Alexa 350 dye-equivalents; hits give high values; in the data active means max dye-equivalent concentration above about 10 nM; inconclusive means mostly about 1.1 nM to 9.6 nM
CHO via 24h = cytotoxicity in CRE-bla CHO cells at 24 h. activity, negative = viability loss, % at 46.1 µM. AID 905. shares compounds with CRE-bla Fsk. CRE-bla CHO viability, ATP luminescence, 24 h. 120 tested, under 10 active
CHO tox 40h = reduces CRE-bla CHO cell viability after 40 hours; Potency, µM, inactives show max response, most hits filed as inhibitors; CRE-bla CHO viability, ATP luminescence, 40 h; 120 tested, under 10 active; shares compounds with CRE-bla Fsk
CREB luc CRC = boosts CRE luciferase signal in HEK293 cells. Potency, µM (top dose mostly 38.3 µM), inactives show top-dose activity, positive = activation, hits mostly activators. hit rate 80% among 120. HEK293 CRE-luc2P, NKH477 EC10 potentiation, luminescence, 4 h. AID 907. shares compounds with CRE-bla Fsk
The depositor's hits bear a star; i = inactive; ? = inconclusive; . = not tested or not shown; [ ] = another dose, or the depositor's remark. Shown are actives, neighbours in structure and some others; about 14% of the full set was active somewhere. Unless noted, the call rests on the fitted dose curve; in most records, active means well fitted curve in the direction sought with a large enough effect; inconclusive means small, poorly fitted or top-dose-only effect, or another doubt; inactive means no such curve, though single readings can be large; an effect the other way counts as inactive or inconclusive.

SMILES	HSD17B inhib	HADH2 inhib	AID923	4MU fluor	CRE-bla Fsk	A350 autofl	CHO via 24h	CHO tox 40h	CREB luc CRC
COc1ccccc1CCn1c(=O)c(-c2cccc(Cl)c2)nc2cncnc21	14.1%	-2.7%	4.3%	i	?	i	.	.	.
CCOC(=O)NCc1ccc(Cl)c(Cl)c1	1.4%	-5.9%	1.3%	i	2.6%	i	.	.	.
COC(=O)c1ccc(CSc2ccc3nnc(-c4cccc(F)c4)n3n2)o1	?	?	-2.4%	.	7.94µM*	.	-13.6	-17.5%	12.6µM*
Clc1ccc(COn2nnc3ccccc32)c(Cl)c1	4.6%	8.4%	0.6%	i	-7.4%	i	.	.	.
CCSc1nc2ccccc2n1Cc1nc(N)nc(N(C)C)n1	-0.9%	4.0%	-1.3%	i	?	i	.	.	.
COc1cc(C2NC(=O)NC(C)=C2C(=O)OC(C)(C)C)ccc1OCC(N)=O (stereo not given)	-5.2%	11.4%	1.8%	i	-4.1%	i	7.1	-2.0%	12.6µM*
Nn1c(SC/C=C/c2ccccc2)nnc1-c1ccccn1	-6.2%	-23.8%	-1.9%	i	13.9%	i	.	.	.
CCc1nc(SCC(=O)N2CCc3ccccc32)c2oc3ccccc3c2n1	-2.0%	0.2%	2.0%	i	1.8%	i	9.1	-4.2%	14.1µM*
CN1C(=O)NC(c2ccccc2)C2=C1CN(Cc1ccccc1)C2=O (stereo not given)	.	.	.	i	.	i	-2.9	-1.0%	20.9%
Cc1cc(C)nc(Sc2nc(C)nc3c2oc2ccccc23)n1	-5.8%	-7.1%	-0.2%	i	1.7%	?	.	.	.
CC1(C)Cc2c(sc3nc(SCC#N)n(C4CCCCC4)c(=O)c23)CO1	.	.	.	i	.	i	-10.9	-19.5%	0.631µM*
CCn1c(SCC(=O)N2CCCc3ccccc32)nc2ccccc2c1=O	3.5%	19.5%	-0.4%	i	?	i	.	.	.
CCCN1C(=O)c2cc(C(=O)O)ccc2C1O (stereo not given)	-15.7%	-16.3%	0.1%	.	-0.1%	.	.	.	.
CC1CCc2c(sc3nc(C4CC4)nc(SCC(=O)NCc4ccco4)c23)C1 (stereo not given)	11.0%	9.0%	3.7%	i	-0.7%	i	3.1	-2.4%	7.7%
COC(=O)c1cn(NC(=O)c2cccnc2)c(=O)c2ccccc12	-23.4%	-7.6%	0.1%	i	0.6%	i	.	.	.
COc1ccc(OC)c(C(=O)c2oc3ccccc3c2NC(C)=O)c1	-1.3%	4.4%	-1.0%	i	10.4%	i	.	.	.
Cc1nc(SCC(=O)Nc2ccccc2)c2oc3ccccc3c2n1	11.9%	-4.9%	0.1%	i	0.501µM*	i	-17.7	-18.3%	5.01µM*
O=C(Nc1ccc(-c2cn3ccsc3n2)cc1)c1ccc(F)c(S(=O)(=O)N2CCOCC2)c1	34.7%	90.3%	0.4%	?	1.58µM*	?	?	-22.4%	2.82µM*
c1ccc2c(c1)CCCN2c1nc2ccccc2n2cnnc12	-4.6%	-10.4%	5.4%	.	5.0%	.	.	.	.
CC(C)[C@H](NC(=O)NCc1ccco1)C(=O)O	20.4%	1.9%	0.6%	i	-0.4%	i	.	.	.
COc1ccc(OC)c(C2CC(=O)N3CN(c4ccccc4)CSC3=C2C#N)c1 (stereo not given)	?	?	2.9%	.	6.0%	.	.	.	.
Cc1cc(-c2nnc3n2N=C(c2ccc(-c4ccccc4)cc2)CS3)n[nH]1	-29.6%	-7.7%	-0.2%	i	?	i	-29.8	?	1.58µM*
COc1c(Cl)ccc(Cl)c1C(=O)OCC(=O)O	4.3%	-8.3%	0.8%	.	-8.8%	.	.	.	.
Cc1ccc(NC(=O)NC(=O)N(c2ccccc2)S(C)(=O)=O)cc1	5.5%	7.0%	-1.5%	i	-5.2%	i	.	.	.
Fc1ccc(C2=Nn3c(Cc4ccccc4)nnc3SC2)cc1	5.0%	?	-1.7%	i	16.1%	i	-4.9	-9.7%	12.6µM*
Cc1nc(SCC(=O)N2CCCc3ccccc32)c2oc3ccccc3c2n1	6.1%	2.6%	3.5%	?	0.501µM*	1.2e-08M*	-17.0	-26.6%	3.98µM*
CN(C)c1nc(N)nc(CSc2n[nH]c(-c3ccccc3)n2)n1	-2.2%	-8.4%	-2.3%	i	1.58µM*	i	-5.7	-28.2%	12.6µM*

Screening results deposited in PubChem by National Center for Advancing Translational Sciences (NCATS).
